Experimental data reported in the supplement of paper PMC6992640.

Test system: UCD52 (cells of a triple-negative basal-like breast cancer xenograft)
Assay: cell viability of combination (% of vehicle); higher = less cytotoxic
Settings: 1 µM; 72 h; partner dose: 10 nM
Description: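 PDX cells were treated for 72 h with each drug at 1 µM plus carfilzomib (10 nM; 100 nM for WHIM2). Luciferase viability is expressed as percent of vehicle.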

**Q.** With `CN1CCN(CCCN2c3ccccc3Sc3ccc(C(F)(F)F)cc32)CC1.Cl.Cl` [Trifluoperazine 2HCl] + CC(C)C[C@H](NC(=O)[C@H](CCc1ccccc1)NC(=O)CN1CCOCC1)C(=O)N[C@@H](Cc1ccccc1)C(=O)N[C@@H](CC(C)C)C(=O)[C@@]1(C)CO1 [Carfilzomib] as the molecule, how does the “cell viability of combination” value read?
**A.** 59.5

**Q.** For `CCc1c(Cl)c(O)c(Cl)c(O)c1C(=O)OC1C(C)OC(OCC2=CC=CCC(O)C(C)=CC(CC)C(OC3OC(C)(C)C(OC(=O)C(C)C)C(O)C3O)C(C)=CC(C)=CCC(C(C)O)OC2=O)C(OC)C1O` (stereo not drawn) [Fidaxomicin] + CC(C)C[C@H](NC(=O)[C@H](CCc1ccccc1)NC(=O)CN1CCOCC1)C(=O)N[C@@H](Cc1ccccc1)C(=O)N[C@@H](CC(C)C)C(=O)[C@@]1(C)CO1 [Carfilzomib], which “cell viability of combination” value is on record?
**A.** 62.7

**Q.** Which “cell viability of combination” value does the source give for `CC1(COc2ccc3c(c2)ncn3-c2ccc3cccc(N4CCC(N)CC4)c3n2)COC1` + CC(C)C[C@H](NC(=O)[C@H](CCc1ccccc1)NC(=O)CN1CCOCC1)C(=O)N[C@@H](Cc1ccccc1)C(=O)N[C@@H](CC(C)C)C(=O)[C@@]1(C)CO1 [Carfilzomib] here?
**A.** 135
